Experimental data taken from PubChem BioAssay AID2501 (Southern Research Specialized Biocontainment Screening …, 2010).
Screen size: about 2,200 compounds; about 1,200 (55%) were called active. So high a share suggests a set chosen from earlier hits. This is one part of the list. Unmarked numbers belong to inactive results. The limit is not given here; nearly all actives have IC50 up to about 92 µM.

assay: counter assay for TAg ATPase ADP read-out – biochemical, ADP-Hunter, fluorescence, counter-screen (AID 2501); details: series mostly up to 100 µM; inhibition: at the top concentration;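 also: purified T antigen ATPase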;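 as to inhibition: 0% = enzyme with vehicle and 100% = reference inhibitor wells; higher means more inhibition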

| Compound | inhibition | IC50 |
| --- | --- | --- |
| CCOc1cc2[nH]c(=O)n(Cc3ccc(C(=O)NCCCN4CCCC4=O)cc3)c(=O)c2cc1OCC | 5.15% |  |
| O=C1/C(=C/C=C/c2ccco2)SC(=S)N1NS(=O)(=O)c1ccccc1 | 22.8% [at 12.5 µM] |  |
| CCN=c1scc(C)n1/N=C/c1cc(Br)c(O)c(Br)c1 |  | 6.61 µM (active) |
| OCCC1CN(Cc2cccn2-c2ncccn2)CCN1CCc1ccccc1 (configuration not stated) | -12.1% |  |
| Oc1ccc(CCNc2c3ccccc3nc3ccccc23)cc1O |  | 6.72 µM (active) |
| CCOC(=O)c1c(N2C(=O)Nc3cc(Cl)c(Cl)cc3N2O)sc2c1CCCCC2 | -16.8% |  |
| CC(C)CC1=NN2C(=N)/C(=C\c3coc4ccccc4c3=O)C(=O)N=C2S1 | 16.1% [at 50 µM] |  |
| Nc1ccc(C(=O)Nc2ccccc2C(=O)O)cc1 | 9.15% |  |
| CC(C)c1ccc(CNc2nnnn2C)cc1 | -26.9% |  |
| NC(=O)[C@@H]1CCCCNc2c(I)cc([N+](=O)[O-])cc2C(=O)N[C@@H](CCC(=O)O)C(=O)N[C@@H](CO)C(=O)N1 | 7.6% |  |
| Cc1cccc(C)c1NCC(=O)N1CCN(Cc2ccccc2)CC1 | -18.3% |  |
| CN=c1nc(-c2ccccc2)n(-c2ccccc2)s1 |  | 11.8 µM (active) |
| C=CCOC(=O)C1=C[C@@H](c2ccc3c(c2)OCO3)C[C@@H](OCCCCO)O1 | 11.6% [at 50 µM] |  |
| CC1=C/C(=N\OS(=O)(=O)c2ccccc2)C(C(C)C)=CC1=O | -18.8% |  |
| CCCCCC(=O)NNC1CC(=O)N(c2cccc(OCC)c2)C1=O (configuration not stated) | -16.1% |  |
| O=[N+]([O-])c1cccc(NC(=S)NCc2ccncc2)c1 | -17.7% |  |
| CCOC(=O)c1c(N)ssc1=S | 20.8% [at 12.5 µM] |  |
| C=CCc1cccc2cc(C(=O)Nc3ccc(S(=O)(=O)Nc4nnc(CC)s4)cc3)c(=O)oc12 | -26.6% |  |
| O=C1ON=C(c2ccccc2)/C1=C\c1ccco1 | 26.6% |  |
| c1ccc(-c2cccc(-c3ccccn3)n2)nc1 | -3.39% |  |
| O=c1cc(-c2ccc(Br)cc2)[nH][nH]1 |  | 12.3 µM (active) |
| CC(/C=N/n1c(-c2cccnc2)n[nH]c1=S)=C\c1ccccc1 |  | 38.8 µM (active) |

| Compound | inhibition | IC50 |
| --- | --- | --- |
| C=CCn1c(CNc2ccccc2)nnc1SCC(=O)N/N=C/c1ccc(O)cc1O |  | 4.22 µM (active) |
| COc1ccc(NCN2C(=O)C3C4C=CC(C4)C3C2=O)cc1 (configuration not stated) |  | 11.4 µM (active) |
| COCCCN(Cc1ccco1)C(=O)Cn1ncc2c(=O)oc3ccc(C)cc3c21 | -16.3% |  |
| COc1cc(/C=C2/C(C)=C(C#N)c3nc(N)c(C#N)c(C)c32)ccc1OCC(=O)O | 16.5% |  |
| CCOc1cc(N2CCOCC2)c(OCC)cc1NC(C)C(=O)N1CCC(C)CC1 (configuration not stated) |  | 5.37 µM (active) |
| COc1cc(/C=N\NC(=O)c2c(C)nc3cc(C)ccn23)ccc1O |  | 4.52 µM (active) |
| COc1ccc(N2C(=O)/C(=C\c3ccco3)N=C2SCC(=O)NC(C)C)cc1Cl | -21.3% |  |
| CCCCN1Cc2c(nc3cc(-c4ccco4)[nH]n3c2=O)C1=O |  | 9.07 µM (active) |
| Nc1ncnc2oc(-c3ccco3)c(-c3ccco3)c12 | -28.1% |  |
| Cc1cccc(NC(=O)c2cc(Cl)nc3ccccc23)c1 | -15.5% |  |
| Cc1oc2c(O)c(O)ccc2c(=O)c1-c1cnn(-c2ccccc2)c1 |  | 9.31 µM (active) |
| O=C1NC(C(=O)O)=CC(c2ccc([N+](=O)[O-])cc2)N1 (configuration not stated) | -6.48% |  |
| CN(C)c1ccc(NC(=O)CSc2nnc(-c3ccco3)c(-c3ccco3)n2)cc1 |  | 6.24 µM (active) |
| CNc1nn(-c2cccc(Cl)c2)nc1N |  | 9.76 µM (active) |
| NC(=O)Cn1c(=O)n(Cc2ccco2)c(=O)c2c3c(sc21)CCCCC3 | -31.5% |  |
| CCOc1cc(N2CCOCC2)c(OCC)cc1NS(=O)(=O)c1ccc(Cl)s1 |  | 6.56 µM (active) |
| CCN1/C(=C/C=C/c2sc3ccccc3[n+]2CC)Sc2ccccc21 | 12.2% [at 50 µM] |  |
| Cc1ccccc1NC(=O)CSc1nnc(-c2ccco2)c(-c2ccco2)n1 | 9.02% |  |
| CC(=O)Nc1ccc(S(=O)(=O)Nc2nc3ccccc3nc2Nc2ccc(O)cc2)cc1 |  | 7.76 µM (active) |
| CN1CCN(c2nc(Nc3ccc(O)cc3)nc3ccccc23)CC1 |  | 6.32 µM (active) |
| C[C@@H]1NC(=O)[C@H](CCC(N)=O)NC(=O)c2cc([N+](=O)[O-])cc(I)c2NCC[C@@H](C(N)=O)NC1=O | -21.8% |  |
| Nc1ccc(OCCCc2c(N)nc(N)nc2N)cc1 |  | 6.58 µM (active) |

| Compound | inhibition | IC50 |
| --- | --- | --- |
| O=C(O)CCCn1cc(NC(=O)COc2ccccc2[N+](=O)[O-])cn1 | -8.38% |  |
| Cc1c(C(=O)Oc2ccc(-c3cnc4ccccc4n3)cc2)cccc1[N+](=O)[O-] | -11.1% |  |
| Oc1ccc(C2=Nn3c(nnc3-c3ccco3)SC2)cc1O |  | 4.93 µM (active) |
| O=C(O)C(Cc1ccccc1)N1C(=O)/C(=C/C=C/c2ccco2)SC1=S (configuration not stated) | -0.25% |  |
| COc1cc(C=C(C(C)=O)C(C)=O)ccc1O |  | 3.76 µM (active) |
| COC/C=C/C1=CC2=CC(=O)C(C)(OC(=O)c3ccco3)C(=O)C2=CO1 (configuration not stated) |  | 2.83 µM (active) |
| COc1ccc(N2CCC(CNC(=S)Nc3ccc(C)cc3C)C2)cc1 (configuration not stated) |  | 10.7 µM (active) |
| COC(=O)/C=C/c1ccc(OC(=O)OC)c(OC(=O)OC)c1 |  | 8.79 µM (active) |
| CC(=O)N1CC[n+]2c(-c3ccc([N+](=O)[O-])cc3)csc21 | 17.1% |  |
| CCOc1cc(/C=N/NC(=O)CCc2n[nH]c(=O)[nH]c2=O)ccc1O |  | 9.46 µM (active) |
| COc1ccc2nc3ccccc3nc2c1N |  | 19.9 µM (active) |
| Cc1ncc(CO)c(/C=N/NC(=O)c2cc(O)c(O)c(O)c2)c1O | -352% |  |
| COC(C(=O)N/N=C(\C)CC(=O)Nc1ccc(N(C)C)cc1)c1ccccc1 (configuration not stated) |  | 6.98 µM (active) |
| COc1ccc(S(=O)(=O)Nc2ccc(O)c3ccccc23)cc1 | 15.9% |  |
| O=C(NCc1ccco1)/C(=C/c1ccc(C(F)(F)F)cc1)c1nc2ccccc2[nH]1 | -8.13% |  |
| N=C1/C(=C\c2coc3ccc(O)cc3c2=O)C(=O)N=C2SC=CN12 |  | 84.9 µM (active) |
| COc1cc(/C=N/NC(=O)CSc2ccccn2)ccc1O |  | 4.11 µM (active) |
| CCCCn1c(=O)c2ccccc2n2c(=S)[nH]nc12 |  | 11.3 µM (active) |
| N#Cc1ccsc1NC(=O)CN1CCN(c2ccc(O)cc2)CC1 |  | 6.3 µM (active) |
| O=C(COc1ccc([N+](=O)[O-])cc1)NNC(=O)Nc1ccc([N+](=O)[O-])cc1 | -28.5% |  |
| O=C(CCc1nnc(C2(c3ccc(Cl)cc3)CCC2)o1)N1CCCC(O)C1 (configuration not stated) | 14.3% |  |
| COC1=C(Nc2ccc(O)cc2)C(=O)c2ccccc2C1=O |  | 5.25 µM (active) |

| Compound | inhibition | IC50 |
| --- | --- | --- |
| O=C(CCN1C(=O)/C(=C/c2ccco2)SC1=S)Nc1ccc(C(=O)O)c(O)c1 | -14.7% |  |
| O=C(O)/C=C/c1ccc(O)cc1 |  | 8.81 µM (active) |
| CN(C)Cc1cc(O)c(CN(C)C)cc1O | -314% |  |
| Cc1ccc(-c2ccc(/C=C3\C(=O)ON=C3c3ccccc3)o2)c([N+](=O)[O-])c1 | 29.1% |  |
| Oc1ccc(N2CCN(C(c3ccccn3)c3nnnn3C3CCCC3)CC2)cc1 (configuration not stated) |  | 3.68 µM (active) |
| CN1C=CC=C/C1=C(\C#N)c1nc2ccccc2[nH]1 |  | 4.36 µM (active) |
| O=C(CN1C(=O)S/C(=C\C=C\c2ccccc2)C1=O)Nc1ccc(C(=O)O)cc1 | 18.8% |  |
| CC1=NN(c2cccc(C(=O)O)c2)C(=O)/C1=C\C=C\c1ccco1 | 7.38% |  |
| COC(=O)C1=C(O)/C(=C\c2ccc(CNS(=O)(=O)c3ccccc3)o2)N=C1C | -5.11% |  |
| C/C(=N/NC(N)=S)c1cc2ccc(O)cc2oc1=O |  | 25.3 µM (active) |
| Cc1ccc(S(=O)(=O)Nc2nc(C)cc(N/N=C/c3ccc(O)cc3)n2)cc1 |  | 8.77 µM (active) |
| Cc1cc(F)ccc1S(=O)(=O)N(C(=O)c1ccncc1)c1ccc(OC(=O)c2ccncc2)cc1 |  | 48.3 µM (active) |
| CNC(=O)c1ccc(-c2sc3nc(N4CCOCC4)c4c(c3c2N)CC(C)(C)OC4)o1 |  | 3.18 µM (active) |
| CC(C)Oc1ccc(C(=O)Nc2ccc(N(C)C)cc2)cc1 |  | 12.1 µM (active) |
| Cc1ccc2c(cnn2C(=O)CCC(=O)NCc2ccccc2Cl)c1 | -16% |  |
| Oc1ccc(/C=N/Nc2ccc(Cl)nn2)cc1O |  | 8.65 µM (active) |
| O=C1c2c(O)cc(O)cc2O[C@H](c2ccc(O)c(O)c2)[C@H]1O |  | 5.9 µM (active) |
| CC(=O)Nc1ccc(S(=O)(=O)N2CCN(Cc3ccccc3[N+](=O)[O-])CC2)cc1 | -7.97% |  |
| CC1(C)OC(=O)C(=NNc2ccc(O)cc2)C(=O)O1 |  | 3.09 µM (active) |
| On1ccccc1=S | -2.69% |  |
| CCN(CC)c1ccc(NC(=O)c2ccccc2F)cc1 |  | 4.71 µM (active) |
| CCN(C(=O)CN1CCN(c2ccc(O)cc2)CC1)c1c(N)n(Cc2ccccc2)c(=O)[nH]c1=O |  | 4.79 µM (active) |

| Compound | inhibition | IC50 |
| --- | --- | --- |
| O=Cc1sc(=O)n(Cc2cccc(C(=O)O)c2)c1Cl | 24.6% |  |
| O=C(NC(=O)c1cnccc1C(F)(F)F)Nc1ccccc1 | -24.9% |  |
| COc1cc(/C=N/N2C(=O)C3C4C=CC(CC4)C3C2=O)ccc1O (configuration not stated) |  | 5.67 µM (active) |
| CCCCCn1c(=O)c2ccccc2n2c(=S)[nH]nc12 |  | 11.7 µM (active) |
| CN(C)C(=O)c1c(-c2ccccc2)oc2ccc(O)cc12 |  | 17.2 µM (active) |
| CN1CCN(S(=O)(=O)c2ccc(N3CCN(c4ccc(O)cc4)CC3)c([N+](=O)[O-])c2)CC1 |  | 4.03 µM (active) |
| COc1cc(OC)c(C2CC(=O)N3CN(C)CSC3=C2C#N)cc1OC (configuration not stated) |  | 83.4 µM (active) |
| COc1ccccc1N1CSC2=C(C#N)C(c3ccc(SC)cc3)CC(=O)N2C1 (configuration not stated) |  | 27.8 µM (active) |
| CCS(=O)(=O)c1ncc(Cl)c(C(=O)Nc2ccc(S(=O)(=O)N3CCCC(C)C3)cc2)n1 (configuration not stated) | -5.26% |  |
| COc1ccc(-c2ccc(OC(=O)NC3CCS(=O)(=O)C3)cc2)cc1 (configuration not stated) |  | 5.8 µM (active) |
| COc1ccc(S(=O)(=O)N(CC(=O)NCc2ccccn2)c2ccc(Cl)cc2)cc1 | 12.9% |  |
| O=C(Nc1ccc(O)cc1)C1CCCO1 (configuration not stated) |  | 5.34 µM (active) |
| NC(=O)C(Cc1ccccc1)N1C(=O)c2ccccc2C1=O (configuration not stated) | 0.03% |  |
| CCc1ccc2nc3n[nH]c(N)c3cc2c1 |  | 5.76 µM (active) |
| COc1cccc(NC(=O)CC2(CC(=O)O)CCCC2)c1 | -18.3% |  |
| COc1ccc(C(=O)CC(c2ccccc2)C2CCCCC2=O)cc1 (configuration not stated) | -17.5% |  |
| Cc1ccc(S(=O)(=O)/N=C2/NC(=O)/C(=C\c3ccco3)S2)cc1 | -7.12% |  |
| COc1cc(/C=N/NC(=O)CCn2nc(C)cc2C)ccc1O |  | 6.73 µM (active) |
| CCOc1cc(/C=N/NC(=O)Nc2ccccc2)ccc1O |  | 9.13 µM (active) |
